Source: PubChem BioAssay AID686979 (National Center for Advancing Translational Sciences (NCATS), 2013)
The campaign covered roughly 420,000 compounds. About 50,000 (12%) were called active. About 26% were inconclusive and are not listed. Calls follow the shape of the dose curve; as a rule, active = well fitted inhibition curve with a large enough effect; inconclusive = small, poorly fitted or top-dose-only effect; inactive = flat fitted curve, though single readings scatter. The full list was thinned out, with actives kept by preference.

experiment: qHTS for Inhibitors of human tyrosyl-DNA phosphodiesterase 1 (TDP1): qHTS in cells in presence of CPT; settings: chicken DT40 Tdp1-/-;hTDP1 cells + 20 nM CPT, ATP luminescence, 48 h; series mostly up to 46.2 µM; activity change, negative = growth inhibition: at the top concentration; also: nearly all actives have a fitted effect of over 55% in size
Excerpt: Human tyrosyl-DNA phosphodiesterase 1 (TDP1) is a novel repair gene, and we propose to use it as a new target for anticancer drug development. TDP1 is not an essential protein, but under treatment with topoisomerase I poison (camptothecin: CPT), TDP1 works as a critical factor for cell survival. To directly identify novel TDP1 inhibitors active in a cellular environment, we have knocked-out the Tdp1 gene in chicken DT40 cells (Tdp1-/-) and generated a complemented counterpart cells that contains a stable transfection of the human TDP1 gene (Tdp1-/-;hTDP1 cells). For the primary screen, Tdp1-/-;hTDP1 cells will be exposed to small molecules in the presence or absence of CPT, and their growth kinetics will be evaluated after 48 hours by measuring ATP activity. […] The hit compounds will then be evaluated in the presence or absence of CPT using Tdp1-/- cells. […] In tertiary assays, biochemical gel-based assays will be used to assess whether the hit compounds specifically target TDP1. To this end, we have screened this cell line against the MLSMR in two primary screens. In one screen we add CPT and in the other we screen in the absence of CPT; this AID represents the screen where CPT was present. NIH Chemical Genomics Center [NCGC] NIH Molecular Libraries Probe Centers Network [MLPCN] MLPCN Grant: MH095538 Assay Submitter (PI): Yves Pommier, NCI
DT40-hTDP1 cells with 20 nM Camptothecin (add 20 microL of 1 mM CPT stock in 1 L of cell culture medium) were dispensed at 400 cells/5microL/well in tissue culture treated 1536-well white wall/solid bottom assay plates (Greiner Bio-One North America, NC, U.S.A.) using a Multidrop Combi 8 channel dispenser (Thermo Fisher, Waltham, MA, USA). 23 nL compounds and controls were transferred using the pin tool (Kalypsys, San Diego, CA, USA) to the assay plates. The assay plates were then incubated at 37 masculineC for a minimum 48 hr. Three microL of Cell Titer Glo solution was added to the plates and incubated at RT in dark for 30 min. Luminescence was read using ViewLux (Perkin Elmer) with 1 sec exposure slow speed, high gain and 2x binning.
% is scaled to controls: 0 for no effect and ±100 for the full control effect; potency is read from the fitted curve at half-maximal effect.

Row | SMILES | activity change, negative = growth inhibition | Potency
1 | Cn1c(Nc2cccc(Cl)c2)nc2ccccc21 | -28.2% (inactive) | 
2 | Clc1ccc(Cl)c(Oc2ccc(Oc3nc(Cl)ccc3Cl)cc2)n1 | -23.1% (inactive) | 
3 | Cc1cccc(N2CCN(C(c3ccc(N(C)C)cc3)c3nnnn3C(C)(C)C)CC2)c1C (stereo unspecified) | -11.5% (inactive) | 
4 | Cc1ccc(N2CCN(c3ccc([N+](=O)[O-])cn3)CC2)c(C)c1 | -24.7% (inactive) | 
5 | CCOc1cc2[nH]c(=O)n(Cc3ccc(C(=O)NCCN(CC)CC)cc3)c(=O)c2cc1OCC | -21.8% (inactive) | 
6 | CN1CCN(S(=O)(=O)c2cccc(C(=O)Nc3cccc(S(N)(=O)=O)c3)c2)CC1 | -3.98% (inactive) | 
7 | CCN(CC)S(=O)(=O)c1ccc(N2CCOCC2)c(NC(=O)C2COc3ccccc3O2)c1 (stereo unspecified) |  | 18.4 µM (active)
8 | Cc1cc(C)c(C(=O)CSc2nc(C)cc(=O)[nH]2)c(C)c1 | -9.01% (inactive) | 
9 | CCOC(=O)Cc1csc(NC(=O)COc2ccc3c(C)cc(=O)oc3c2)n1 | -16.1% (inactive) | 
10 | CCOC(=O)c1c(NC(=O)/C=C/c2ccc(OC)cc2)sc2c1CCC(C)C2 (stereo unspecified) | 0.589% (inactive) | 
11 | COc1ccc(S(=O)(=O)N2CCOCC2)cc1NC(=O)CSc1ncnc2ccccc12 | 0.923% (inactive) | 
12 | CC(C)Nc1nc(NCCOc2ccccc2Cl)c2sccc2n1 |  | 18.4 µM (active)
13 | COc1cc(C(=O)N2CCN(C3CCC(C)CC3)CC2)cc(OC)c1OC (stereo unspecified) | -24.6% (inactive) | 
14 | CCc1cccc(NC(=O)COC(=O)c2cc(=O)c3ccccc3o2)c1 | 5.89% (inactive) | 
15 | CC(Sc1nc2c([nH]c3ccccc32)c(=O)n1C)c1ccccc1 (stereo unspecified) |  | 11.6 µM (active)
16 | CCc1ccc(N2C(=O)CN(S(=O)(=O)CC)CC2(C)C(=O)NC2CCCCC2)cc1 (stereo unspecified) | -10.8% (inactive) | 
17 | CCc1cccc(C)c1NS(=O)(=O)c1cc(Br)cnc1N | 10.5% (inactive) | 
18 | COc1ccc(CCNC(=O)CCc2c(C)nc3c(c(C)nn3-c3ccc(C)c(C)c3)c2C)c(OC)c1OC | 1.23% (inactive) | 
19 | CCN(CC(=O)NCc1ccc(F)cc1)S(=O)(=O)c1ccc(Cl)s1 | -18% (inactive) | 
20 | Cc1ccc(/C=N/NC(=O)COc2ccccc2-c2ccccc2)cc1 |  | 0.164 µM (active)
21 | COCc1[nH]nc2c1C(C1C=CCCC1)C(C#N)=C(N)O2 (stereo unspecified) |  | 13 µM (active)
22 | O=C(Nc1cccc2cccnc12)c1cccc2c(Br)cccc12 | -12.4% (inactive) | 
23 | Cc1ccccc1-c1nc(C#N)c(NCc2ccco2)o1 | 25.6% (inactive) | 
24 | CC(C)Oc1ccc(CNC(=O)C2CCN(c3nc4ccccc4n(C)c3=O)CC2)cc1 | -5.18% (inactive) | 
25 | Cc1nn(-c2ccccc2)c(Cl)c1/C=N/NC(=O)c1nn(C)cc1[N+](=O)[O-] | -5.46% (inactive) | 
26 | O=C(COC(=O)CCOc1ccccc1)Nc1cc(S(=O)(=O)N2CCCCC2)ccc1Cl | 7.55% (inactive) | 

Row | SMILES | activity change, negative = growth inhibition | Potency
27 | O=C(CSCc1c(F)cccc1Cl)NCC1CCCO1 (stereo unspecified) | -10.4% (inactive) | 
28 | CCn1cc(/C=C(\NC(=O)c2cc(OC)c(OC)c(OC)c2)C(=O)N2CCN(C)CC2)c2ccccc21 | -20.7% (inactive) | 
29 | Cc1ccc(Cl)cc1NC(=O)C1CCN(S(C)(=O)=O)CC1 |  | 6.51 µM (active)
30 | Cc1ccc(S(=O)(=O)Nc2ccc3c(c2)C(=O)N([C@H](C)CO)C[C@@H](C)[C@@H](CN(C)C(=O)Nc2cccc4ccccc24)O3)cc1 |  | 20.6 µM (active)
31 | O=C1NC[C@H](CCCCN2C[C@H](Cc3ccc(O)cc3)N(CC3CCCCC3)C(=O)C2=O)N(CCc2ccccc2)C1=O | -7.53% (inactive) | 
32 | CS(=O)(=O)N1CCN(CC(=O)NC2CCCC2)CC1 | 3.9% (inactive) | 
33 | O=C(NCc1ccco1)c1ccc(CS(=O)(=O)Cc2ccc(F)cc2)o1 | -9.49% (inactive) | 
34 | COc1ccc(NC(=O)CC2SC(N3CCCCC3)=NC2=O)cc1OC (stereo unspecified) | 12.9% (inactive) | 
35 | O=C(NCCC1=CCCCC1)c1ccc(-n2cncn2)cc1 | 3.69% (inactive) | 
36 | CSc1cccc(NC(=O)CSc2ccccc2)c1 | -0.186% (inactive) | 
37 | C/C(=N\NC(=O)c1ccccc1C)c1ccc(N2CCOCC2)cc1 | -5.61% (inactive) | 
38 | O=C(COc1ccccc1)Nc1ccc(C(=O)N2CCCC2)cc1 | 1.05% (inactive) | 
39 | COc1ccc(C/C(C)=N/NC(=O)c2ccncc2)cc1 | 5.91% (inactive) | 
40 | COc1ccc(C(=O)c2oc3ccccc3c2NC(=O)COc2cccc(C)c2)cc1 | -10.2% (inactive) | 
41 | O=C(OCN1C(=O)c2ccccc2C1=O)/C(=C\c1ccco1)NC(=O)c1ccccc1 | 1.01% (inactive) | 
42 | CC(=O)c1ccccc1NC(=O)C1CC(=O)N(c2ccc3c(c2)OCCO3)C1 (stereo unspecified) | 0.743% (inactive) | 
43 | Cc1ccc2nc(-c3ccc(C)c(NC(=O)Cc4ccccc4)c3)oc2c1 | -0.609% (inactive) | 
44 | CN(CC(=O)Nc1c(Cl)cccc1Cl)C(=O)CC1OC(=O)c2ccccc21 (stereo unspecified) | 14.5% (inactive) | 
45 | CN(C(=O)CSc1nc2ccccc2n1Cc1ccccc1C#N)c1ccccc1 |  | 14.6 µM (active)
46 | Cc1ccc(C(=O)O)cc1NC(=O)c1ccc(Cn2nc(C)c(Cl)c2C)o1 | 7.71% (inactive) | 
47 | COc1cccc(NC(=O)COC(=O)/C=C/c2ccco2)c1 | -23% (inactive) | 
48 | Cc1ccc(C(=O)NCCN2CCOCC2)cc1C | -17.7% (inactive) | 
49 | CCCc1ccc(-c2c(C)sc(NC(=O)c3ccnn3C)c2C#N)cc1 |  | 23.1 µM (active)
50 | Cc1cc(C(F)F)nn1CC(=O)NC1CCCCCC1 | 3.43% (inactive) | 
51 | COc1ccc(C(=O)OCC(=O)c2ccc(C)c(S(=O)(=O)N3CCOCC3)c2)cc1OC |  | 18.4 µM (active)
